# Measured values taken from PubChem BioAssay.
# Values joined by “and” are separate entries in the source; they are usually repeats but may differ in a detail not shown here. Identical values can stand only once. Inconclusive results are not listed. Where a structure was tested more than once in an assay, its records may differ in their call. Active and inactive are the calls of the source. Unless noted, no stated cut-off is given here; in the data, active means inhibition above about 80%; inactive means the rest. Numbered stars: 1 amine (or outer) side, 2 acyl side, 3 side chain; on linkers, the order of the positions; unused ones are H or OH. Bridge positions count the residues as written; N and C are the ends. Square brackets hold non-standard residues; d marks the D form. Peptide text beside a SMILES is read from it. I, II: the chains in the order shown. Actinocin(9to1) = Cc1c2oc3c(C)ccc(C(=O)[*:1])c3nc-2c(C(=O)[*:2])c(N)c1=O; NMeV = CN[CH](C(=O)O)C(C)C; Sar = CNCC(=O)O
# Experiments:
# [1] = MELAS cybrid and Rieske KO viability enhancers – cell-based, MELAS cybrids, Rieske KO mouse fibroblasts, CellTiter-Glo, primary screen (AID 1508586;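 active means mean z-score across replicates of 1.96 or higher in either the MELAS or the Rieske mutant cell line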;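 further: z relative to plate mean and SD of compound and empty wells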); settings: low glucose
# [2] = target: NAD(+) hydrolase SARM1 (Homo sapiens) (UniProt Q6SZW1); assay: blocking NAD cleavage by SARM1 SAM-TIR – cell lysate, NAD-Glo luminescence (AID 1508614;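 active means compound whose remaining NAD level is above about 45 nM, limit read from the data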); settings: SAM-TIR HEK293T lysate NADase, at 1 µM, stronger effect = higher value
# [3] = test system: Aerobactin synthetase IucA (Klebsiella pneumoniae); assay: inhibition of K. pneumoniae IucA enzyme – biochemical, Tocris library, absorbance (AID 1345561; call rule not given here;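 further: 100% = enzyme without compound and 0% = no enzyme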); settings: purified IucA enzyme assay, absorbance (OD) read-out; stronger effect = lower value;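 tested at 8 µM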
# [4] = compounds altering viability of human ES cells (AID 493140; call rule not given here;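 further: cells exposed to compounds for four days before counting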); settings: human embryonic stem cell survival screen; stronger effect = higher value
# [5] = viability loss in pontine glioma line – cell-based, SU-DIPG-XVII, MIPE5.0, CellTiter-Glo, qHTS, dose response (AID 1347060; cut-off not given, nearly all actives have AC50 up to about 26 µM;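 further: cells exposed to compound for 48 hours before viability readout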); settings: CellTiter-Glo ATP luminescence
# [6] = growth inhibition, single agent or in combination, cell-based, chromothripsis tumors, cisplatin or BGB combos (AID 1671449); settings: LFS_MB_P medulloblastoma cells;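 further: cells exposed for 96 hours; 0% = vehicle DMSO and 100% = killing by high DMSO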
# [7] = growth inhibition, single agent and combos, cell-based, chromothripsis tumors, cisplatin or BGB combos (AID 1671450); settings: HDN33 neuroblastoma cells, stronger effect = higher value;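 further: cells exposed to compound for four days; 0% = vehicle DMSO and 100% = cell killing by high DMSO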
# [8] = growth inhibition, single agents and combos, ICB984, cell-based, cisplatin or BGB combos, synergistic combos for chromothripsis tumors (AID 1671451; call rule not given here;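 further: cells exposed for 96 hours before readout; 0% = vehicle DMSO and 100% = killing by high DMSO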); settings: ICB984 medulloblastoma cells, drug combinations, stronger effect = higher value
# [9] = growth inhibition, single agents and combos, LFS_MB_1R, cell-based, cisplatin or BGB combos, synergistic combos for chromothripsis tumors (AID 1671452); settings: LFS_MB_1R medulloblastoma cells, stronger effect = higher value;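 further: cells exposed for 96 hours before readout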
# [10] = growth inhibition, single agents and combos, HTB85, cell-based, BGB or cisplatin IC20 combos, synergistic combos for chromothripsis tumors (AID 1671453); settings: HTB85 osteosarcoma cells, drug combinations, stronger effect = higher value;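 further: cells exposed for 96 hours before readout; 0% = vehicle DMSO and 100% = high DMSO killing control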
# [11] = growth inhibition, single agents and combos, CRL2098, cell-based, BGB or cisplatin IC20 combos, synergistic combos for chromothripsis tumors (AID 1671454); settings: CRL2098 osteosarcoma cells, drug combinations, stronger effect = higher value;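 further: cells exposed for 96 h before readout; 0% = vehicle DMSO and 100% = killing by high DMSO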
# [12] = growth inhibition, single agents and combos, HD-MB03, cell-based, BGB or cisplatin IC20 combos, synergistic combos for chromothripsis tumors (AID 1671455; in the data active means inhibition above about 83%;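 further: 0% = vehicle DMSO and 100% = high DMSO as cytotoxic control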); settings: HD-MB03 medulloblastoma cells, stronger effect = higher value
# [13] = growth inhibition, single agents and combos, UWB1.289, cell-based, BGB or cisplatin combos, synergistic combos for chromothripsis tumors (AID 1671456); settings: UWB1.289 ovarian carcinoma cells, stronger effect = higher value;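 further: cells exposed to compound for four days; 0% = vehicle DMSO and 100% = killing by high DMSO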
# [14] = growth inhibition, single agents and combos, LFS_MB_2R, cell-based, cisplatin combos, synergistic combos for chromothripsis tumors (AID 1671457); settings: LFS_MB_2R medulloblastoma cells, stronger effect = higher value;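 further: cells exposed to compound for four days before readout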
# [15] = growth inhibition, MDA-MB-436, cell-based, BGB or cisplatin combos, synergistic combos for chromothripsis tumors (AID 1671458; call rule not given here;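 further: cells exposed for 96 hours; 0% = vehicle DMSO and 100% = killing by high DMSO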); settings: MDA-MB-436 breast carcinoma growth inhibition, drug combinations, stronger effect = higher value
# [16] = UWB1.289_BRCA1 ovarian cancer growth, cell-based, BGB or cisplatin combinations (AID 1671459); settings: UWB1.289 BRCA1 ovarian carcinoma, drug combinations, stronger effect = higher value
# [17] = drug combination toxicity in non-malignant astrocytes – cell-based, BGB or cisplatin IC20 combos, cytotoxicity control for chromothriptic childhood tumor combination screen (AID 1671460); settings: Human astrocytes, viability inhibition, drug combinations, at 0.5 µM, stronger effect = higher value;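 further: cells exposed to compounds for 96 hours before viability readout; 0% = vehicle and 100% = killing control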
# [18] = BT084 cell growth, single and combined drugs, ICGC_MB145, cisplatin and BGB IC40 combos (AID 1671461); settings: BT084 medulloblastoma cells, drug combinations, stronger effect = higher value;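 further: cells exposed to drugs for 96 hours; 0% = vehicle DMSO and 100% = high DMSO full killing control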
# [19] = RCMB18 cell growth, single agent and combined, cisplatin and BGB IC40 combos (AID 1671462); settings: RCMB18 medulloblastoma cells, stronger effect = higher value;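 further: cells exposed to compound for four days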
# [20] = CRL1545 cell growth, single agent and combined, cisplatin and BGB IC20 combos (AID 1671464); settings: CRL1545 osteosarcoma cells, stronger effect = higher value;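 further: cells exposed to compound for 96 hours before readout; 0% = vehicle DMSO and 100% = high DMSO killing control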
# [21] = MELAS cybrid survival, CellTiter-Glo 48 h, stronger effect = higher value
# [22] = Rieske KO mouse fibroblast survival, CellTiter-Glo 72 h
# [23] = measured here: combination with BGB IC40, at 0.05 µM
# [24] = measured here: with BGB IC20 combination, at 0.5 µM
# [25] = measured here: with cisplatin IC20 combination, at 0.5 µM
# [26] = measured here: combination with cisplatin, at 0.5 µM
# [27] = measured here: combination with cisplatin, at 5 µM
# Chain of NAD(+) hydrolase SARM1 (Homo sapiens) (Q6SZW1 whole entry, looked up): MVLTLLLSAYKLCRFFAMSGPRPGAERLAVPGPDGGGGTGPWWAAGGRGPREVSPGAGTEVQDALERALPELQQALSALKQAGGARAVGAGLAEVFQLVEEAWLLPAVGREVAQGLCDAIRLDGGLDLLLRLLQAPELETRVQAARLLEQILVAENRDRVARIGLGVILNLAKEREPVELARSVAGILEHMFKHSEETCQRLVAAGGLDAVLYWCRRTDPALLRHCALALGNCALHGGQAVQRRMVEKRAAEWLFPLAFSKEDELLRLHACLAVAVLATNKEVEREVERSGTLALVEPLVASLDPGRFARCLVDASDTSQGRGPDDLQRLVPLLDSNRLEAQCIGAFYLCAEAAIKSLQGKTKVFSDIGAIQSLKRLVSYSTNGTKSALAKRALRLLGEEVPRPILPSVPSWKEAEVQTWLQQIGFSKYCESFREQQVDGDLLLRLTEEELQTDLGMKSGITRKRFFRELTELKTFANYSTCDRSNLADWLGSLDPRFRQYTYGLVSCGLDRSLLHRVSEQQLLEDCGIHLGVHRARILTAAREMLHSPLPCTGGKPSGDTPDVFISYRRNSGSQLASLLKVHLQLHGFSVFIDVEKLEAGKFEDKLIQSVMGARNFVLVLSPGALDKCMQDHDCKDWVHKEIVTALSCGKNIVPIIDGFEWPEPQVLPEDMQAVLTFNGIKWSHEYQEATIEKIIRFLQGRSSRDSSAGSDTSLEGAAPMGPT
smiles,measurement,setting,value
CCN(CC)C(=O)[C@]1(c2ccccc2)C[C@@H]1CN,z-score,[1]; [21],-0.406 (inactive)
same,z-score,[1]; [22],-0.158
same,remaining NAD,[2],10 nM (inactive)
C=C1/C(=C\C=C2/CCC[C@]3(C)[C@@H]([C@H](C)/C=C/[C@@H](O)C4CC4)CC[C@@H]23)C[C@@H](O)C[C@@H]1O,remaining activity,[3],98% (inactive)
same,z-score,[1]; [21],0.67 (inactive) and -0.148 (inactive)
same,z-score,[1]; [22],-0.0393 and -0.0428
CC(C(O)c1ccc(O)cc1)N1CCC(Cc2ccccc2)CC1 (stereo unspecified),survival,[4],3.25 (inactive)
same,z-score,[1]; [21],-0.121 (inactive) and -0.969 (inactive) and -0.489 (inactive)
same,z-score,[1]; [22],-0.18 and -0.279 and 1.18
CN(C)[C@@H]1C(=O)C(C(=O)NCN2CCCC2)=C(O)[C@@]2(O)C(=O)C3=C(O)c4c(O)cccc4[C@@](C)(O)C3CC12 (stereo partly specified),survival,[4],2.5 (inactive)
"Cc1c2oc3c(C)ccc(C(=O)NC4C(=O)NC(C(C)C)C(=O)N5CCCC5C(=O)N(C)CC(=O)N(C)C(C(C)C)C(=O)OC4C)c3nc-2c(C(=O)NC2C(=O)NC(C(C)C)C(=O)N3CCCC3C(=O)N(C)CC(=O)N(C)C(C(C)C)C(=O)OC2C)c(N)c1=O (stereo unspecified) (I: TVP[Sar][NMeV] / II: TVP[Sar][NMeV]; ester I:1-I:C, II:1-II:C; linker I:N-II:N via Actinocin(9to1); configuration not given here)",AC50,[5],4.07 nM (active)
O=C(O)COCCN1CCN([C@H](c2ccccc2)c2ccc(Cl)cc2)CC1,remaining NAD,[2],10 nM (inactive)
Fc1ccc(C2CCNCC2COc2ccc3c(c2)OCO3)cc1 (stereo unspecified),z-score,[1]; [21],-1.22 (inactive)
same,z-score,[1]; [22],0.964
O=C(O)Cc1ccc([N+](=O)[O-])cc1,z-score,[1]; [21],-0.276 (inactive)
same,z-score,[1]; [22],-0.17
O=c1[nH]c(=O)n(C2CC(O)C(CO)O2)cc1F (stereo unspecified),z-score,[1]; [21],-0.408 (inactive)
same,z-score,[1]; [22],0.487
same,inhibition,"[6]; at 0.5 µM, stronger effect = higher value",-20.6% (inactive) and -34.4% (inactive)
same,inhibition,"[6]; measured here: combination with BGB IC20, at 0.005 µM",-20.3% and -26.1%
same,inhibition,"[6]; measured here: combination with BGB IC40, at 0.005 µM",-43.8% and -18.6%
same,inhibition,[6]; [23],-14.2% and -19.6%
same,inhibition,"[6]; measured here: combination with cisplatin, at 0.5 µM, stronger effect = higher value",-24.9% and -48.9%
same,inhibition,"[6]; measured here: combination with cisplatin, at 5 µM, stronger effect = higher value",-34.2% and -34.5%
same,inhibition,"[7]; BGB combo, at 5 µM",90.8% and 95.2%
same,inhibition,[7]; at 0.5 µM,75% (inactive) and 78.5% (inactive)
same,inhibition,"[7]; cisplatin combo, at 5 µM",63% and 78%
same,inhibition,[7]; [24],72.2% and 74.3%
same,inhibition,[7]; [25],71.3% and 78.7%
same,inhibition,"[7]; single agent, at 5 µM",78.6% and 88.5%
same,inhibition,"[8]; BGB IC20 combo, at 0.005 µM",-21.6% and 13.5%
same,inhibition,"[8]; BGB IC40 combo, at 0.005 µM",-12.3% and -34.3%
same,inhibition,"[8]; BGB IC40 combo, at 0.05 µM",-9.05% and -30.1%
same,inhibition,[8]; at 0.5 µM,-17.5% (inactive) and -17.1% (inactive)
same,inhibition,"[8]; cisplatin combo, at 0.05 µM",-9.05% and -34.7%
same,inhibition,"[8]; cisplatin combo, at 0.5 µM",-15.5% and -22.4%
same,inhibition,"[8]; cisplatin combo, at 5 µM",-14.7% and -40.3%
same,inhibition,"[8]; measured here: 5 uM single agent, at 5 µM",-2.45% and 14.3%
same,inhibition,[9]; at 0.5 µM,-19.6% (inactive) and -23.9% (inactive)
same,inhibition,[9]; [23],8.22% and -31%
same,inhibition,[9]; [26],23.3% and -25.8%
same,inhibition,[9]; [27],-7.39% and -26.1%
same,inhibition,[10]; at 0.5 µM,-24.9% (inactive) and 12.1% (inactive)
same,inhibition,"[10]; measured here: with BGB IC20, at 0.5 µM",-52.4% and -21.4%
same,inhibition,"[10]; measured here: with BGB IC20, at 5 µM",5.67% and -8.07%
same,inhibition,"[10]; measured here: with cisplatin IC20, at 0.5 µM",-22.6% and 15.4%
same,inhibition,"[10]; measured here: with cisplatin IC20, at 5 µM",14% and 12.8%
same,inhibition,"[10]; single agent, at 5 µM",12% and 38.7%
same,inhibition,[11]; at 0.5 µM,-50.2% (inactive) and -54% (inactive)
same,inhibition,"[11]; measured here: combination with BGB at IC20, at 0.5 µM",-11.9% and -25.4%
same,inhibition,"[11]; measured here: combination with cisplatin at IC20, at 0.5 µM",-87.1% and -79.9%
same,inhibition,[12]; at 0.5 µM,75.2% (inactive) and 82.3% (active)
same,inhibition,"[12]; measured here: combo with BGB at IC20, at 0.5 µM",72.8% and 77.8%
same,inhibition,"[12]; measured here: combo with cisplatin at IC20, at 0.5 µM",79.4% and 87.9%
same,inhibition,[13]; at 0.5 µM,11% (inactive) and 22.1% (inactive)
same,inhibition,"[13]; measured here: inhibition with BGB combination, at 0.05 µM",-37.3% and -7.93%
same,inhibition,"[13]; measured here: inhibition with cisplatin combination, at 0.05 µM",-10.2% and -15.2%
same,inhibition,[14]; at 0.5 µM,-6.08% (inactive) and -22.6% (inactive)
same,inhibition,[14]; [26],-26% and -30.3%
same,inhibition,[14]; [27],-20.5% and -22.8%
same,inhibition,[15]; at 0.5 µM,39.9% (inactive) and 54.5% (inactive)
same,inhibition,"[15]; measured here: BGB combination, at 0.5 µM",12.4% and 36%
same,inhibition,"[15]; measured here: BGB combination, at 5 µM",22.9% and 47.8%
same,inhibition,"[15]; measured here: cisplatin combination, at 0.5 µM",44% and 56.3%
same,inhibition,"[15]; measured here: cisplatin combination, at 5 µM",73% and 86.7%
same,inhibition,"[16]; BGB combination, concentration series, at 5 µM",17.5% and 50.3%
same,inhibition,[16]; at 0.5 µM,15.2% (inactive) and 29.3% (inactive)
same,inhibition,"[16]; cisplatin combination, concentration series, at 5 µM",55.7% and 77.6%
same,inhibition,[17],17.4% (inactive) and 30.8% (inactive)
same,inhibition,[17]; measured here: combo with BGB IC20,14.4% and 24.7%
same,inhibition,[17]; measured here: combo with cisplatin IC20,5.72% and 15.6%
same,inhibition,[18]; at 0.5 µM,-20.4% (inactive) and -2.18% (inactive)
same,inhibition,"[18]; cisplatin combination, at 0.5 µM",-4.33% and -24.2%
same,inhibition,"[18]; cisplatin combination, at 5 µM",-24.6% and 6.37%
same,inhibition,"[18]; measured here: BGB IC40 combination 0.05 uM, at 0.05 µM",-0.925% and 1.52%
same,inhibition,"[18]; single agent, at 5 µM",-4.53% and -3.71%
same,inhibition,[19]; at 0.5 µM,-3.13% (inactive) and -17.8% (inactive)
same,inhibition,"[19]; cisplatin combo, at 5 µM",11.8% and 9.06%
same,inhibition,"[19]; measured here: BGB IC40 combination, at 0.05 µM",-3.94% and -12.9%
same,inhibition,[19]; [26],1.15% and 0.687%
same,inhibition,"[19]; single agent, at 5 µM",-14.6% and -9.12%
same,inhibition,[20]; at 0.5 µM,30.4% (inactive) and 66.8% (inactive)
same,inhibition,[20]; [24],10.3% and 56.4%
same,inhibition,[20]; [25],40.5% and 71.6%
same,inhibition,"[20]; single agent, at 0.05 µM",7.06% and 11.7%
same,inhibition,"[20]; single agent, at 5 µM",91.4% and 96.1%
